Screening results deposited in PubChem BioAssay by University of Kansas High Throughput Screening Laboratory.
Pf apPOL block – Pf-apPOL DNA polymerase inhibition | Recombinant Pf-apPOL, molecular beacon fluorescence, 1.5 h | inhibition, % at 10 µM | actives 0.25% (n = 210,000) | AID 1794808
mHTT CaM bind – inhibitors of human mutant huntingtin-calmodulin interaction | AlphaScreen His-mHTT/GST-CaM binding, luminescence | actives 3.6% (n = 190,000) | AID 1671202 | P42858 | inhibition, % at 15 µM;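 note: 0% = both proteins with DMSO and 100% = one protein alone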
An asterisk follows results filed as active; . = no result given; ! = not confirmed by another sample. Most compounds without a hit are left out; they make up all but 3.6% or so of the library. Cut-off read from the data, not from the text of the source: active = inhibition above about 50%; inactive = the rest.

SMILES | Pf apPOL block | mHTT CaM bind
c1ccc2[nH]c(SCSc3nc4ccccc4[nH]3)nc2c1 | -3.5 | 4.0
CN1CCN(c2ccc3c(c2)Oc2ccccc2CN(Cc2cn(Cc4ccc(C(F)(F)F)cc4)nn2)S3(=O)=O)CC1 | -5.7 | 72.4*
CC(C)c1ccc(C2C3=C(CC(C)(C)CC3=O)NC3=C2C(=O)c2ccccc23)cc1 (stereo not drawn) | -5.0 | 65.0*
COC(=O)c1ccc(C=C2Oc3c(ccc(O)c3CN3CCCC3)C2=O)cc1 | -5.7 | 12.7
CCOC(=O)NN=C(C)c1oc(C)cc1C | 0.2 | .
Cc1ccc(C2=NN(C(=O)CN3CCCC3)C(c3ccc4c(c3)OCO4)C2)cc1 (stereo not drawn) | -7.2 | 31.5
COc1ccc(Cl)cc1C(=O)N1CCC(c2nc3ccncc3n2C(C)C)C1 (stereo not drawn) | -4.4 | 4.1
Cc1cc(NC(=O)CSc2nc3n[nH]c(C)c3c(=N)n2-c2ccc(Cl)c(C)c2)no1 | 1.3 | 48.0
N#CCCN1CCN(CN2C(=O)c3ccccc3C2=O)CC1 | -4.4 | 12.0
COc1cc(/C=C2\C(=O)Nc3ccc(Br)cc32)cc(Cl)c1O | -38.1 | 100.0*
CCCC1C(C#N)=C(N)SC(N)=C1C#N | -5.8 | 3.8
O=C(Oc1ccc2c(c1)OC(=Cc1cc(Cl)cc3c1OCOC3)C2=O)c1ccco1 | 2.6 | 16.6
Cc1ccc(CN2C(=O)NC3(CCN(C(=O)Cc4ccc(Cl)cc4)CC3)C2=O)cc1 | -14.7 | 1.2
CCCC1CCC2(CCCN2CCOC(=S)Nc2ccccc2)CC1 (stereo not drawn) | -6.9 | 61.0*
CCC(=O)N1CCC(CCOc2ccc(F)cc2)CC1 | -2.2 | 3.2
O=[N+]([O-])c1ccc(COc2ccc(-c3[nH]ncc3-c3nc4ccccc4s3)c(O)c2)cc1 | -6.7 | 99.9*
CCOc1ccc(CNS(=O)(=O)c2ccc3[nH]c4c(c3c2)CCCCC4)cc1 | -1.1 | 54.5*
O=C1OC(c2ccc(Cl)cc2)=C/C1=C\c1ccc(Br)o1 | 4.4 | 5.0
COc1ccc(N2CCN(C(=O)CCn3nnc4ccccc4c3=O)CC2)cc1 | -4.9 | 11.0
O=C(Nc1ccc2c(c1)OCCO2)N1CCC2(CC1)Nc1ccccc1-n1cccc12 | 4.0 | 62.4*
CCS(=O)(=O)CCSc1nc(C)cc(C)n1 | 51.3* | 17.0
COc1ccccc1-n1c(CSc2ccccc2[N+](=O)[O-])n[nH]c1=S | 1.2 | .
CCC(=O)NC(c1ccc(OC)c(OC)c1)c1ccc2cccnc2c1O (stereo not drawn) | 94.1*! | 100.0*
Cc1ccc(N(C)S(=O)(=O)c2ccc3[nH]cc(C(=O)N4CCC(C)CC4)c(=O)c3c2)cc1C | -20.9 | 32.0
CCOc1ccc2noc3c2c1C(=O)c1ccccc1-3 | -4.5 | 11.0
SMILES | Pf apPOL block | mHTT CaM bind
Cn1c(=O)n(C)c2cc(/C=C3\C(=O)NN(c4ccc(Br)cc4)C3=O)ccc21 | 5.3 | 2.0
CC1=NN(c2cccc(Cl)c2)C(=O)/C1=C/c1ccc(Br)c([N+](=O)[O-])c1 | -2.7 | 81.0*
Cc1ccc(Cn2cccc2-c2nc(C)no2)cc1 | -1.1 | -26.4
Cc1cccc(N2CC(C(=O)N(C)C(C)C)CC2=O)c1 (stereo not drawn) | -3.4 | -1.7
COCCCN1C(=O)C(=O)C(=C(O)c2ccc(OC)c(C)c2)C1c1cccnc1 (stereo not drawn) | -6.2 | -4.9
CCOc1ccc(/C=C2/C(=O)ON=C2C)cc1Cl | 5.9 | 67.0*
O=C1C2C(c3cccc(/C=C/c4ccccc4)c3)CC=CC2C(c2ccc(C(F)(F)F)cc2)N1Cc1ccccc1 (stereo not drawn) | -3.9 | -3.0
O=C1N=C(c2ccccc2)S/C1=C/c1ccc2c(c1)OCO2 | 0.6 | -3.0
COc1ccc(NC(=O)/C(C#N)=C/c2cc(C)n(-c3ccc(F)cc3)c2C)cc1 | 0.0 | 1.0
CCOc1nccnc1N1CCC(NC(=O)Cc2cccs2)C1 (stereo not drawn) | -4.7 | -3.3
COc1cc(C(=O)N(C)c2nnc(C34CC5CC(CC(C5)C3)C4)s2)cc(OC)c1OC | 0.4 | 12.9
C[n+]1ccc(/C=C/c2ccc3c(c2)OCO3)c2ccccc21 | -13.1 | 8.0
O=[N+]([O-])c1cc(Br)c2nsnc2c1N1CCCCC1 | -8.4 | 77.0*!
CN(C)c1ccc(C(=O)N2CCC(CCOc3cccc(F)c3)CC2)cc1 | -4.1 | 15.0
CCOc1cc(/C=C2/C(=O)ON=C2C)ccc1OCc1ccc(Br)cc1 | 11.3 | 13.0
O=[N+]([O-])c1ccc(C23CC4CC(CC(Cl)(C4)C2)C3)cc1 | -8.1 | -9.0
COc1ccccc1-c1cn[nH]c1-c1ccc(OCC=C(C)C)cc1O | -3.4 | 67.7*
COCCN1C(=O)Cc2ccccc2C1C(=O)N1CCCCC1 (stereo not drawn) | -1.6 | -12.0
O=C(Cc1c[nH]c2ncccc12)NCc1ccccc1 | -0.7 | 0.6
Cc1csc(NC(=O)CCC2CCCC2)n1 | 22.2 | -7.8
CN1C(=O)C(C)(C(=O)Nc2ccc3c(c2)OCCO3)Oc2cccnc21 (stereo not drawn) | -1.9 | 4.5
CC1=C(C(=O)Nc2ccc(F)c(F)c2)C(c2ccccc2F)NC(=O)N1 (stereo not drawn) | -3.1 | -0.6
O=C(Nc1ccc2c(c1)OCCO2)C1CCN(c2cc(N3CCSCC3)ncn2)CC1 | -8.9 | 64.5*
CSc1ncccc1C(=O)N1CCC2(CC1)OCCN2S(=O)(=O)c1ccc(C)cc1 | -8.2 | -12.6
CCc1csc(-c2ccc(N3CCN(C(=O)c4ccc(F)cc4)CC3)nc2)n1 | -1.3 | 1.0
SMILES | Pf apPOL block | mHTT CaM bind
CCCCN(CCCC)S(=O)(=O)c1ccc2[nH]c(=O)cc(C(=O)NCc3cccnc3)c2c1 | -14.7 | -6.0
O=C(O)c1cc(N2C(=O)/C(=C/c3ccc(Cl)cc3)C=C2c2ccccc2)ccc1O | -2.9 | 74.0*
COCCNC(=O)c1cc2c(s1)CCN(C(=O)c1ccc(C)cc1)C2 | -6.0 | 0.6
CCCCCSc1nnc2c(n1)OC(c1cccnc1)Nc1ccccc1-2 (stereo not drawn) | -3.3 | 6.0
Cc1cccc(C(=O)N2CCCN(c3ncccc3-c3nc(C)no3)CC2)c1 | 1.6 | -3.9
COc1ccc(C=C2Oc3cc(C)cc(O)c3C2=O)cc1 | 4.2 | 37.5
Cc1cc(C)cc(OCC(=O)N2N=C(c3ccc(Cl)cc3)CC2(O)C(F)(F)F)c1 (stereo not drawn) | -1.0 | 90.0*
CCCCN(CCCC)S(=O)(=O)c1ccc(C(=O)Nc2nnc(C)o2)cc1 | -7.3 | 58.0*
COCCn1cc2c3c(cccc31)CN(C(=O)c1ccc(F)c(F)c1)CC2 | -2.0 | 61.3*
COc1cc(OC)c(OC)cc1CNc1ccc(Br)cc1C | -1.7 | 76.2*
CCOc1ccccc1N1CCN(Cc2cc3c(cc2[N+](=O)[O-])OCO3)CC1 | -2.2 | 51.0*
O=C(NCc1ccc(N2CCOCC2)cc1)C1CCCN(c2cn[nH]c(=O)c2)C1 (stereo not drawn) | -2.4 | 1.5
Cn1nc(C(=O)NCc2ccc(Cl)cc2)c2c1CCN(C(=O)c1ccco1)C2 | 4.6 | 4.7
O=C(CC(=O)c1ccccn1)c1ccccn1 | -14.3 | .
